Assay results: PubChem BioAssay (EPA / NIEHS)
Where “and” joins values, the source holds several entries; their conditions need not be identical. Equal values may be shown once. Records with an inconclusive call do not appear. Where a structure was tested more than once in an assay, its records may differ in their call. Calls of active or inactive are those of the source. Rule for the calls: active = hit-call score of the fitted dose curve at least 0.9, where 1 is the maximum; inconclusive = response in the unintended direction; inactive = score below 0.9.

Test: TOX21_p53_BLA_p3_viability: Viability Assessment in the Tox21 HCT-116 p53 Agonism Beta-lactamase Assay, Phase 3 (AID 2283593);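 note: cells exposed to compound for 16 h before reading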
Excerpt: TOX21_p53_BLA_p3 is a cell-based, single-readout assay that uses HCT116, a human intestinal cell line, […] in a 1536-well plate.TOX21_p53_BLA_p3_viability is an assay readout measuring cellular ATP content and detected with CellTiter-Glo Luciferase-coupled ATP quantitation.TOX21_p53_BLA_p3_viability used a type of viability reporter where loss-of-signal activity can be used to understand changes in the cell viability. Furthermore, this assay endpoint can be referred to as a secondary readout, because this assay has produced multiple assay endpoints where this one serves a viability function. To generalize the intended target to other relatable targets, this assay endpoint is annotated to the cell cycle intended target family, where the subfamily is cytotoxicity.
Thawing Method: Place 14 mL of pre-warmed thaw medium into a 15 mL of conical tub. Remove the vial of cells to be thawed from liquid nitrogen and thaw rapidly by placing at 37C in a water bath with gentle agitation for 1-2 minutes. Decontaminate the vial by wiping with 70% ethanol before opening in a biological safety cabinet. Transfer the vial contents drop-wise into 14 mL of thaw medium in a sterile 15-mL conical tub. Centrifuge cells at 900 rpm for 4 minutes and resuspend in thaw medium. Transfer contents to the T75 tissue culture flask containing Thaw Medium and place flask in a humidified 37C/5% CO2 incubator. Switch to growth medium at first passage.Propagation Method: Aspirate medium, rinse once in DPBS, add 0.25% Trypsin/EDTA and swirl to coat the cell evenly. Add an equal volume of Growth Medium to inactivate Trypsin after 2-3 minutes incubation at 37C. Centrifuge cells at 900 rpm for 4 minutes and resuspend in growth medium. Cell should be passage or fed at least twice a week.Assay Protocol: Harvest cells from culture in growth medium and resuspend in assay medium. 2.2 Dispense 4000 cells/5 uL/well into 1536-well black/clear bottom plates using a Multidrop dispenser. After the cells were incubated at 37C for 5 hours, 23 nL of compounds dissolved in DMSO were transferred to the assay plate by a PinTool resulting in a 217-fold dilution. Incubate the plates for 16 hours at 37C, 5% CO2. Add 1 uL of 6X LiveBLAzer FRET B/G (CCF4-AM) Substrate Mixture to each well using a BioRAPTR dispenser and incubate the plates at room temperature for 2 hours. Measure fluorescence intensity at 460 and 530 nm emission and 405 nm excitation by an Envision detector. Data is expressed as the ratio of 460nm/530nm emissions. Add 4 uL of Cell-titer Glo to each well using BioRAPTR and incubate the plates at room temperature for […]. For cell viability readout that measures cytotoxicity, 4 ul/well of CellTiter-Glo reagent was added into the assay plates using a Flying Reagent Dispenser. After 30 min incubation at room temperature, the luminescence intensity in the plates was measured using a ViewLux plate reader.

SMILES	outcome	AC50
CC(C)[C@H](C(=O)OC(C#N)c1cccc(Oc2ccccc2)c1)c1ccc(OC(F)F)cc1 (stereo not given in full)	inactive	
COC(=O)c1cc(Oc2ccc(Cl)cc2Cl)ccc1[N+](=O)[O-]	inactive	
CC1(C)[C@H](C(=O)O[C@H](C#N)c2cccc(Oc3ccccc3)c2)[C@@H]1/C=C(\Cl)C(F)(F)F	inactive	
O=S1OC[C@@H]2[C@H](CO1)[C@]1(Cl)C(Cl)=C(Cl)[C@@]2(Cl)C1(Cl)Cl (stereo not given in full)		84.1 µM (active)
N#CS	inactive	
CCCCCCCCCCCCBr	inactive	
c1ccc(-c2cccc(-c3ccccc3)c2)cc1	inactive	
CCOc1cc(C=O)ccc1O	inactive	
C=C(C)C(=O)OCC(CC)CCCC (stereo not given)	inactive	
O=C(CBr)c1ccc(O)cc1	inactive	
O=[N+]([O-])c1cc([As](=O)(O)O)ccc1O	inactive	
O=[N+]([O-])c1c2ccccc2cc2ccccc12	inactive	
O=[N+]([O-])c1ccc(Cl)c([N+](=O)[O-])c1		86.3 µM (active) and 41.1 µM (active)
Nc1ccc(-c2ccccc2)cc1	inactive	
Cc1cccc(N=Nc2ccc(N(C)C)cc2)c1	inactive	
CCOc1ccc(N)cc1	inactive	
Cc1cc(C(F)(C(F)(F)F)C(F)(F)F)ccc1NC(=O)c1cccc(I)c1C(=O)NC(C)(C)CS(C)(=O)=O	inactive	
O=C(NC(=O)c1c(F)cccc1F)Nc1cc(Cl)c(OC(F)(F)C(F)C(F)(F)F)cc1Cl (stereo not given)	inactive	
CCOP(=S)(OCC)Oc1ccc(Cl)cc1Cl	inactive	

SMILES	outcome	AC50
CCC[N+](CCC)(CCC)CCC	inactive	
Cc1cc(Cl)ccc1OCCCC(=O)O	inactive	
CN(C)c1ccc(N=O)cc1		88.2 µM (active) and 80.8 µM (active)
Clc1ccc(C(Cl)(Cl)Cl)cn1	inactive	
O=c1oc2ccccc2c(O)c1C(CC(O)c1ccc(-c2ccc(Br)cc2)cc1)c1ccccc1 (stereo not given)	inactive	15.2 µM (active)
CC(C)CC(C)(c1ccc(O)cc1)c1ccc(O)cc1		57.9 µM (active) and 73.5 µM (active)
COC(=O)Nc1cccc(OC(=O)Nc2cccc(C)c2)c1	inactive	
O=C(O)COc1ccc(Cl)cc1	inactive	
Cc1cc(SCc2sc(-c3ccc(C(F)(F)F)c(F)c3)nc2C)ccc1OCC(=O)O		35.3 µM (active)
CCN(CC)C(=O)C(Cl)=C(C)OP(=O)(OC)OC	inactive	
O=[N+]([O-])c1ccc(Nc2ccccc2)cc1	inactive	61 µM (active)
CC(c1ccc(O)cc1)c1ccc(O)cc1	inactive	
O=[N+]([O-])c1ccccc1O	inactive	
CC(=O)CN(CC(C)=O)N=O	inactive	
CC(C)C(C)(N)C#N (stereo not given)	inactive	
Clc1cc(C(Cl)(Cl)Cl)cnc1Cl	inactive	
CC(C)=CC1C(C(=O)OCc2cccc(Oc3ccccc3)c2)C1(C)C (stereo not given)	inactive	
O=C(NC(=O)c1c(F)cccc1F)Nc1cc(Cl)c(Oc2ncc(C(F)(F)F)cc2Cl)c(Cl)c1	inactive	
CCOP(=S)(OCC)SCSc1cc(Cl)ccc1Cl	inactive	
